Screen size: about 4,800 compounds; about 420 (8.8%) showed an effect of 50% or more. The list comes from a sample in which strong results are over-represented; it also holds similar structures and randomly drawn compounds.

In the assay the test system is Plasmodium falciparum. Put plainly: Confirmatory screen in NF54 nanoGlo assay, in single point, at 2uM, 72h. The following applies: timepoint 72 hour. It counts as functional, Erythrocyte.
For the compound `CCOc1cccc(-c2ccc3nc(-c4cccc(OC)c4)c(CCC(=O)NCCc4ccc(OC)c(OC)c4)n3c2)c1`, the % Inhibition (in general, the drop in the measured response relative to a control, in per cent) is 23%. With `CCCn1nccc1C(=O)NCCCn1ncc2c(C)cccc21`, the “% Inhibition” value is on record as -2%. As for `COc1ccc(Cl)cc1S(=O)(=O)c1cnc(N2CCOCC2)nc1N`, the “% Inhibition” value was -2%.

On to `Cn1c(=O)c2c(-c3ccc(Cl)cc3)n(-c3cccc4cccc(N)c34)cc2n(C)c1=O`, for which the “% Inhibition” value was 91%. On to `COc1cc(OC)cc(C2(O)CCN(C(=O)CCc3ccccc3F)CC2)c1`, for which the “% Inhibition” value is on record as -10%.

`O=c1[nH]c2cc3c(cc2c(=O)n1Cc1nc(-c2ccc(Cl)cc2)no1)OCO3`: the “% Inhibition” value was -1%. For the compound `CN(Cc1nccn1C)C(=O)c1cc2ccccc2[nH]1`, the “% Inhibition” value is 5%. Next, `COc1cncc(C(=O)N2CCCc3cc(S(C)(=O)=O)ccc32)n1`: 9%.

On to `CC(C)(C)OC(=O)N1CCN(C[C@H]2CN(c3ccc(F)cc3)C(=O)O2)CC1`, for which the “% Inhibition” value is -11%.

Take `Cc1nc2c(Oc3ccccc3)cccc2c2c1CCN2c1ccc(OC(F)(F)F)cc1`: the “% Inhibition” value amounted to -17%. With `Cc1ccc(S(=O)(=O)c2c(NS(=O)(=O)c3ccc(F)cc3)n(CCc3ccccc3)c3nc4ccccc4nc23)cc1`, the “% Inhibition” value is 100%. For the compound `O=C(Cn1c(=O)n(-c2cc(F)cc(F)c2)c(=O)c2sccc21)NCc1ccc2c(c1)OCO2`, the “% Inhibition” value is given as -9%. Next, `COc1ccc2[nH]c(-c3nnc(Cn4c(C)cc5ccccc54)s3)cc2c1`: 2%; `Cn1cc(CNC(=O)NCC2(Cc3ccccc3)CCC2)cn1`: -4%.

As for `OC(CC(Nc1ccc(Cl)cc1)c1ccccc1)c1ccccc1` (stereo unspecified), the “% Inhibition” value was -8%. In the case of `O=C(C[C@H]1CCN(C(=O)Nc2ccccc2)C1)NC1CC1`, the “% Inhibition” value was -6%. Consider `COc1ccc(-c2cc(C(F)(F)F)nc(-n3nc(-c4cccc(OC)c4)c(Cl)c3-c3cccc(OC)c3)n2)cc1`, for which the “% Inhibition” value came out at 84%. Turning to `CCn1cc(C#N)c(=O)c2cc(F)c(N3CCN(Cc4ccccc4)CC3)cc21`, the “% Inhibition” value is reported as 69%. As to `Cc1cccc(CN(C(=O)C2CCCC2)c2ccc(CC(=O)NCCN3CCOCC3)cc2)c1`, the “% Inhibition” value is given as 9%.

As for `Cn1ccnc1[C@@H]1CCCN1S(=O)(=O)c1c2c(nn1C)CCCC2`, the “% Inhibition” value is on record as 4%. Next, `Cn1c(-c2ccc(Br)cc2)cn2cc(-c3ccc(Cl)cc3)nc12`: -5%. The same measure for `Cc1cc(Cn2cc(C(c3ccccc3)c3ccccc3)nn2)no1`: -3%; for `Cc1cccc(C(=O)Nc2nc3cc4sc(NC(=O)c5cccc(C)c5)nc4cc3s2)c1`: 7%; for `CCC[C@H](NC(=O)c1ccc(Cl)o1)c1nnn[nH]1`: 6%. In the case of `COc1cccc(C(=O)N2CCC(c3nc(-c4ccc5c(c4)OCO5)no3)CC2)c1OC`, the “% Inhibition” value is -3%. On to `O=C1CCc2[nH]c(=O)n(C3CCCCC3)c(=O)c21`, for which the “% Inhibition” value was 4%. The same measure for `Cc1ccc(S(=O)(=O)Nc2ccc(Oc3ccc(NS(=O)(=O)c4ccc(C)cc4)cc3)cc2)cc1`: 3%; for `C[C@H](NC(=O)c1cc(C2CC2)[nH]n1)c1nccs1`: -11%; for `COc1ccc(C2=NC3(CCN(Cc4ccccc4)CC3)N[C@H](c3cc(Cl)ccc3O)C2)cc1`: 24%. With `Nc1nc2c(s1)CN(CCc1ccccc1)CC2`, the “% Inhibition” value is given as 38%. Take `Cc1nc(COc2nc(C(C)(C)C)no2)cs1`: the “% Inhibition” value is listed as -10%. `CN([C@H]1CCc2ccccc21)S(=O)(=O)c1ccc2c(c1)CCC2`: the “% Inhibition” value is on record as 7%. As for `O=C(Nc1ccc(Cl)cc1)c1cccc(N2C(=O)C3CCC(c4ccccc4)CC3C2=O)c1` (stereo unspecified), the “% Inhibition” value was -5%. The same measure for `Cc1cc(=O)[nH]c(N2CCCCCC2)n1`: -2%; for `O=C(Nc1ccc(C(F)(F)F)cc1)N1CCN(CC(O)C2CCCO2)CC1` (stereo unspecified): 4%. As for `COc1cc(C)c2[nH]c3c(c(=O)c2c1)CN(CC(=O)Nc1ccc(C)c(F)c1)CC3`, the “% Inhibition” value amounted to 0%. For the compound `NC(=O)CN1CCC2(CC1)NC(c1ccc(OC(F)(F)F)cc1)=NO2`, the “% Inhibition” value worked out at 0%. With `O=C(NC1CCN(Cc2ccccc2)CC1)c1cn[nH]c1-c1ccccc1`, the “% Inhibition” value turned out to be -3%.

In the case of `CN(CC(C)(CO)CO)C(=O)c1coc2ccccc12`, the “% Inhibition” value was -3%.

With `O=C(C1CCCC2CCCCC21)N1CCN(c2ncccn2)CC1` (stereo unspecified), the “% Inhibition” value was -8%. Regarding `COc1ccc(S(=O)(=O)N2CCN(Cc3noc(CCC(=O)N(C)Cc4ccccc4)n3)CC2)cc1`, the “% Inhibition” value was -6%. As for `O=C(c1ccc2c(c1)OCCCO2)N1CCCCC1`, the “% Inhibition” value is recorded as -3%. As to `Cn1c2cn(-c3ccc(F)cc3)c(-c3ccccc3)c2c(=O)n1-c1ccccc1`, the “% Inhibition” value is given as -1%. As to `CCN(CC)CCn1c2ccccc2n2cc(-c3ccc(Br)cc3)nc12`, the “% Inhibition” value stood at 59%. As to `O=C(NCc1cccc(Br)c1)c1ccc(Cl)c(-n2cnc3cccnc32)c1`, the “% Inhibition” value was -1%. `O=C(Nc1ccc(Cl)c(Cl)c1)Nc1ccc(Cl)cc1NC(=O)Nc1ccc(Cl)c(Cl)c1`: the “% Inhibition” value was 65%. For the compound `Clc1ccc(COc2ccc(CNC3CCCCC3)cc2Br)cc1`, the “% Inhibition” value was -4%. Take `COc1ccc(-n2c(C)nn(Cc3ccccc3)c2=O)cc1`: the “% Inhibition” value was -11%. As for `CCn1c(C)cc(C(=O)O[C@@H](C)C(=O)Nc2ncccn2)c1C`, the “% Inhibition” value is -4%. Consider `CC(C)[C@@H]1CC[C@H](C)C[C@H]1OC(=O)Cn1cc(-c2ccc(Cl)cc2)[n+]2c1CCC2`, for which the “% Inhibition” value was found to be 84%. As for `CCOC(=O)CCn1cc(F)c(=O)[nH]c1=O`, the “% Inhibition” value is recorded as 77%.

The values above are taken from ChEMBL document CHEMBL4888484, “Replenishing the malaria drug discovery pipeline: Screening and hit evaluation of the MMV Hit Generation Library 1 (HGL1) against asexual blood stage Plasmodium falciparum ,using a nano luciferase reporter read-out” (2022).
